Assay outcomes as filed in PubChem BioAssay.
GPT2 inhibitor: GPT2 alanine aminotransferase inhibition; Q8TD30; Recombinant GPT2, coupled pyruvate oxidase/HRP Amplex Red fluorescence; Potency, µM (titrated, usually from 57.7 µM), usual class: inhibitors; 100,000 compounds, 0.25% hits; AID 1671188; also: nearly all actives have a fitted effect of over 60% in size
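Inhibition is scored from Amplex Red fluorescence generated when pyruvate oxidase and HRP act on pyruvate released by GPT2. Reactions contain 10ng/uL enzyme, 250uM a-KG and 2mM L-alanine and run 30 min at room temperature.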
hNpr1 antagonist: human Npr1 receptor antagonism. P16066. Potency, µM (doses to about 46.3 µM), usual class: inhibitors. 76,000 compounds, 1.6% hits. HEK293 hNpr1 GloSensor cGMP, ANP-stimulated luminescence. AID 1347048; calls by dose curve; also: nearly all actives have a fitted effect of over 60% in size
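HEK293 cells stably expressing human Npr1 and cGMP GloSensor pGS-40F, loaded 2 h with 2% GloSensor reagent, given compound 30 min at room temperature. Luminescence read before and 20 min after 0.1 nM hNppA.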
HEK cytotox: HEK 293 cell cytotoxicity. HEK 293 viability, ATP luminescence (CellTiter-Glo), 48-72 h. Potency, µM (titrated, usually from 115 µM), actives largely listed as inhibitors. 94,000 compounds, 6.6% hits. AID 1345083; also: nearly all actives have a fitted effect of over 60% in size
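HEK 293 cells seeded at 250 cells/well were exposed to compound for 48 or 72 hr at 37 degree Celsius. Viability taken as ATP content by CellTiter-Glo luminescence.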
FLuc inh-1: blocks purified firefly luciferase enzyme activity. purified P. pyralis luciferase, luminescence, biochemical. 76,000 compounds, 2.5% hits. AID 1347043. Potency, µM (series often up to 115 µM), most hits filed as inhibitors; also: nearly all actives have a fitted effect of over 65% in size
Target sequence (P08659 whole entry, looked up): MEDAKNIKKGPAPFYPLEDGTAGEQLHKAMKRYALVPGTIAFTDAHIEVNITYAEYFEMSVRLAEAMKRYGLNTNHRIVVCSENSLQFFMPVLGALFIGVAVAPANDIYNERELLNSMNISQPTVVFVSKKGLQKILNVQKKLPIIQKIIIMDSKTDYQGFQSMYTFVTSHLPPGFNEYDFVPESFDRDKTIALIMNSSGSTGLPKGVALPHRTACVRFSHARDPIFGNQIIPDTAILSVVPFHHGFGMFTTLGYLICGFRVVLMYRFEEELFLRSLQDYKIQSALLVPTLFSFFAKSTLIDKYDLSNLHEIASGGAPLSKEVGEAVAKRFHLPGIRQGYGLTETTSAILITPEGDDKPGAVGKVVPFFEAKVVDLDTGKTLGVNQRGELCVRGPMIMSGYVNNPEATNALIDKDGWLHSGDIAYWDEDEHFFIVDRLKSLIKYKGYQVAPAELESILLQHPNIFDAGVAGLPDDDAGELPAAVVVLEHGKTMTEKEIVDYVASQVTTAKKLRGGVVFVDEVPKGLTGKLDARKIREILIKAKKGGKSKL
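Luminescence read by CCD imaging after purified firefly luciferase (10nM final) was added to substrate buffer holding 10uM D-luciferin and 10uM ATP, pH 7.5, pre-dosed with compound.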
3T3 cytotox: cytotoxic compounds in NIH 3T3 cells; NIH 3T3 viability, CellTiter-Glo ATP luminescence, 48-72 h; 94,000 compounds, 4.3% hits; AID 1345082; Potency, µM (highest dose often 96.7 µM), most hits filed as inhibitors; also: nearly all actives have a fitted effect of over 55% in size
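Cells were seeded at 400 per well, treated with pin-transferred compound, and kept 48 or 72 hr at 37 °C before CellTiter-Glo addition and luminescence imaging of cellular ATP.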
FLuc SDR no ATP: firefly luciferase binding stabilization, ATP absent | shares compounds with FLuc inh-1 | AID 1963318 | 1,300 compounds, 7.8% hits | Potency, µM (top dose mostly 32.7 µM), most hits filed as activators | Purified FLuc-C-HiBiT, Nano-Glo HiBiT luminescence, no ATP; also: nearly all actives have a fitted effect of over 55% in size
FLuc SDR ATP: binders stabilizing firefly luciferase, plus ATP; Potency, µM (series often up to 32.7 µM), actives largely listed as activators; 1,300 compounds, 8.7% hits; purified FLuc-C-HiBiT + ATP, HiBiT complementation luminescence; shares compounds with FLuc inh-1;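 also: signal reports ligand binding via conformational change of the enzyme rather than luciferase catalysis; nearly all actives have a fitted effect of over 55% in size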
FLuc inh-2: firefly luciferase enzyme inhibition | shares compounds with FLuc inh-1 | purified FLuc-C-HiBiT enzyme, luciferin luminescence | Potency, µM (top dose mostly 32.7 µM), most hits filed as inhibitors | 1,300 compounds, 42% hits; also: nearly all actives have a fitted effect of over 70% in size
Of the large screens only hits and unclear results are named; the others gave an inactive call (follow-up assays come after a bar, where shown); [ ] = dose if it differs, or a comment. Only a sample is shown. Unless noted, calls follow the shape of the dose curve; as a rule, active = well fitted curve in the direction sought with a large enough effect; inconclusive = small, poorly fitted or top-dose-only effect, or another doubt; inactive = no such curve, though single readings can be large; an effect the other way counts as inactive or inconclusive.

CCOc1ccc(C(=O)Nc2cc(-c3nc4ccccc4s3)ccc2OC)cc1	none (no result: GPT2 inhibitor, hNpr1 antagonist, HEK cytotox, FLuc inh-1, 3T3 cytotox) | FLuc SDR no ATP inactive | FLuc SDR ATP inactive | FLuc inh-2 inactive
COc1ccc(-c2nc3ccccc3s2)cc1NC(=O)c1ccccc1OC	none (no result: GPT2 inhibitor, hNpr1 antagonist, HEK cytotox, FLuc inh-1, 3T3 cytotox) | FLuc SDR no ATP inactive | FLuc SDR ATP inactive | FLuc inh-2 inconclusive
COc1ccc(C(=O)N2CC(Oc3ccc(-c4nc(-c5ccccc5)no4)cc3)C2)cc1	none
COc1cc2c(cc1-c1c(C)noc1C)ncc1[nH]c(=O)n([C@H](C)c3ccccn3)c12	none (no result: hNpr1 antagonist, HEK cytotox, FLuc inh-1, 3T3 cytotox)
CN(CCc1ccncc1)C(=O)CCc1ccnc(N2CCOCC2)c1	none
CC1Oc2ccc(NC(=O)Cc3ccc(F)cc3)cc2CN(CCc2ccc(F)cc2)C1=O (centres undefined)	HEK cytotox inconclusive, 3T3 cytotox inconclusive
O=C(NCCN1CCc2ccccc2C1)c1cccc2c1CCN2C(=O)C1CC1	3T3 cytotox inconclusive
COc1ccc(-c2nc3cc(F)ccc3s2)cc1OC	none (no result: GPT2 inhibitor, hNpr1 antagonist, HEK cytotox, FLuc inh-1, 3T3 cytotox) | FLuc SDR no ATP inactive[3.62 µM] | FLuc SDR ATP inactive[3.62 µM] | FLuc inh-2 inconclusive
Cc1ccc(C(=O)N2CCC(N3Cc4cnc(C)n4C3=O)CC2)cc1	HEK cytotox inconclusive, 3T3 cytotox inconclusive
COc1c(F)cccc1C(=O)N1C[C@@H](C)CC[C@H]1CNc1ccc(Br)cn1	none (no result: hNpr1 antagonist, HEK cytotox, FLuc inh-1, 3T3 cytotox)
COc1ncccc1-c1cnc2[nH]cc(CC(N)=O)c2c1	3T3 cytotox inconclusive
O=C(c1ccc(C(F)(F)F)cc1)N1CCc2nc(-c3ccccc3)nc(-c3ccc(Cl)cc3)c2C1	HEK cytotox inconclusive, 3T3 cytotox inconclusive | FLuc SDR no ATP inactive | FLuc SDR ATP inactive | FLuc inh-2 inactive
COc1cccc(C(=O)N2CCC(N3C[C@H](O)C[C@H]3C(=O)NC3CCCC3)CC2)c1	none (no result: hNpr1 antagonist, FLuc inh-1)
Cc1nn(-c2ccccn2)c(C)c1[C@@H]1C=C[C@@H](NC(=O)c2cccs2)C1	HEK cytotox inconclusive, FLuc inh-1 inconclusive, 3T3 cytotox inconclusive
COc1cccc(-c2cccc(C(=O)N3CCCC3C(=O)NCC(F)F)c2)c1 (centres undefined)	none (no result: hNpr1 antagonist, FLuc inh-1)
O=C(c1cccc(Cl)c1)N1CCN(c2cc(C(F)(F)F)ncn2)CC1	HEK cytotox inconclusive, 3T3 cytotox inconclusive
Cc1ccccc1N1CCN(C2CCCN(C(=O)c3ccc(-c4ccco4)cc3)C2)CC1 (centres undefined)	GPT2 inhibitor inconclusive
COc1ccc(OC)c(S(=O)(=O)N[C@H]2CO[C@H]3[C@@H]2OC[C@H]3OC(=O)Nc2ccc(C(C)=O)cc2)c1	none
COc1ccc(CN2CCNc3cc(-c4ccccc4)ncc3C2)cn1	HEK cytotox inconclusive, FLuc inh-1 14µM, 3T3 cytotox inconclusive | FLuc SDR no ATP inactive | FLuc SDR ATP inactive | FLuc inh-2 inconclusive
Fc1cccc(-c2cnc(Nc3ccc(N4CCOCC4)cc3)c3c2CCO3)c1	HEK cytotox inconclusive, FLuc inh-1 10µM, 3T3 cytotox inconclusive | FLuc SDR no ATP inactive | FLuc SDR ATP inactive | FLuc inh-2 inconclusive
COCCn1ccc2c(C3=CCOCC3)nc(-c3ccc4c(c3)CNC4=O)cc21	HEK cytotox inconclusive, FLuc inh-1 inconclusive, 3T3 cytotox inconclusive
Oc1ccccc1CNC1(Cc2cc(-c3ccccc3)on2)COC1	3T3 cytotox inconclusive
CCCNC(=O)N1CCC2(CC1)CC2c1noc(C)n1 (centres undefined)	none (no result: hNpr1 antagonist, FLuc inh-1)
O=C(NCc1cccs1)C1CN(S(=O)(=O)c2cccnc2)CC12CCCCC2 (centres undefined)	none
CCc1ccc2oc(-c3ccc(C)c(NC(=O)c4ccc(C#N)cc4F)c3)nc2c1	none (no result: GPT2 inhibitor, hNpr1 antagonist, HEK cytotox, FLuc inh-1, 3T3 cytotox) | FLuc SDR no ATP inactive | FLuc SDR ATP inactive | FLuc inh-2 inactive
CSCC(=O)N1CC[C@H](NC(=O)Nc2cccc(SC)c2)[C@H]1C(=O)N[C@H](Cc1ccccc1)C(N)=O	none
